Cy5 interf NS3h – enhances or quenches Cy5 fluorescence in NS3h assay. Cy5-dT15 DNA with NS3h, fluorescence interference; actives lie on both sides; signal over control mean, under 1 quenches. fluorescence interference ratio at 100 µM. hit rate 6% among 16,000;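 active = compound fluorescence over control fluorescence at most 0.8, a quencher, or at least a set upper limit, an enhancer; inactive = ratio between 0.8 and the set upper limit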
HCV NS3h FP – blocks HCV NS3 helicase binding to DNA | hit rate 1.6% among 16,000 | inhibition, % at 100 µM | NS3h Cy5-dT15 DNA binding, fluorescence polarization | AID 687043;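 active = inhibition above the average over every tested compound plus 3 SD, cut at about 40% in these data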
The depositor's hits bear a star. Sampled rows, rich in hits. Any-hit rate of the full collection: about 6.8%.

SMILES	Cy5 interf NS3h	HCV NS3h FP
O=C(NCCCN1CCOCC1)c1nn2c(c1Br)NC(c1cccs1)CC2C(F)(F)F (stereo unspecified)	0.71*	12
CC(=O)Nc1ccc(NC(=O)c2ccccc2OC(F)F)cc1	0.77*	6
Cc1ccc2nc(-c3ccc([N+](=O)[O-])cc3)cn2c1	0.98	5
Cc1ccc(N2CN=C(c3ccccc3)NC2=S)cc1	0.75*	14
COc1ccc(NC(=O)/C(C#N)=C/c2cc(C)n(-c3cccc([N+](=O)[O-])c3)c2C)cc1	1	14
CC1CC(O)N(c2ccccc2)C(=S)N1 (stereo unspecified)	0.77*	17
Cc1c(NS(=O)(=O)c2cc(Cl)ccc2Cl)cccc1[N+](=O)[O-]	1	8
CCOc1ccc(N(CC(=O)Nc2ccccc2Br)S(=O)(=O)c2ccc(SC)cc2)cc1	1.2	14
O=C(/C=C/c1ccc(-c2ccc(Cl)cc2)o1)c1ccc([N+](=O)[O-])cc1	1	10
CCOC(=O)c1c(-c2ccc(C)cc2)csc1NC(=O)C(C)(C)C	0.69*	19
Cc1ccc2[nH]c(O)c(N=Nc3ccc([N+](=O)[O-])cc3[N+](=O)[O-])c2c1Br	0.74*	17
C=CCOc1ccc(C=C2C(=O)NC(=O)NC2=O)cc1OC	1	38
COC(=O)c1ccc(C(=O)OC)c(NC(=O)CC(c2ccccc2)c2ccccc2)c1	0.75*	14
O=C1NC(=S)NC(=O)C1=Cc1ccccc1OCc1ccccc1Cl	0.97	27
CC(C)(C)c1cc(S(N)(=O)=O)c2cc(C(C)(C)C)cc(S(N)(=O)=O)c2c1	0.95	7
O=S(=O)(NC12CC3CC(CC(C3)C1)C2)c1ccc(Cl)cc1	0.89	7
COc1ccc(C(=O)CC(c2ccc(C(C)C)cc2)S(=O)(=O)c2ccc(C)cc2)cc1 (stereo unspecified)	0.73*	18
O=C(/C=C/c1cccc([N+](=O)[O-])c1)Nc1ccc(-c2nc3ccccc3o2)c(O)c1	1.1	4
CCOn1c(=O)c(=O)n(OCC)c2ccccc21	0.96	2
CC1=NN(c2ccc(C(=O)O)cc2)C(=O)/C1=C\c1ccc(-c2cccc(C(=O)O)c2)o1	1	31
O=C1c2cccc3cccc(c23)C(=O)N1/N=C\c1ccc(Br)cc1	0.86	-53
Cc1cccc(C(=O)Oc2ccc(/C=C3/N=C(c4ccccc4)OC3=O)cc2)c1	1.1	4
O=C1/C(=C\c2ccc3c(c2)OCO3)SC(=S)N1c1cccc(C(F)(F)F)c1	1.1	0
O=C(CCN1C(=O)c2ccccc2C1=O)Nc1ccccc1C(=O)N1CCCC1	0.7*	3
O=C(CCN1C(=O)c2ccccc2C1=O)Nc1ccccc1C(=O)N1CCOCC1	0.98	9
SMILES	Cy5 interf NS3h	HCV NS3h FP
CC1C(c2ccccc2)NC(c2ccccc2)C(C)C1(O)c1ccccc1 (stereo unspecified)	0.68*	4
CC1(C)CC(=O)C2=C(C1)OC1=C(C(=O)CC(C)(C)C1)C2c1cccc([N+](=O)[O-])c1	1	15
O=C1c2cc(S(=O)(=O)Nc3ccncc3)ccc2-c2ccc(S(=O)(=O)Nc3ccncc3)cc21	0.92	15
Cc1ccc(-c2cc3nc(C)c(Cl)c(=O)n3[nH]2)cc1	0.77*	14
CCC1=NN(C(=O)c2ccncc2)C(O)(c2ccc(Br)cc2)C1 (stereo unspecified)	0.99	-4
O=C(O)c1ccccc1NC1=C(Cl)C(=O)N(c2cccc(Cl)c2)C1=O	1.1	8
O=C(Nc1cccc2nsnc12)c1ccc(Br)o1	1	18
COc1cc(/C=C2/C(=O)NC(=O)N(c3cccc(C)c3)C2=O)ccc1OCCOc1ccccc1	0.95	18
Cc1ccc(S(=O)(=O)Nc2ccc(S(=O)(=O)NC(=O)C3CCCCC3)cc2)cc1	0.72*	12
O=C1Nc2ccccc2/C1=N/N=C\c1ccccc1[N+](=O)[O-]	0.59*	33
COc1ccc2c(c1)c(C1N3CC4(C)CN1CC(C)(C3)C4=O)c(C)n2C (stereo unspecified)	0.94	2
Cc1ccc(C(=O)Nc2ccccc2)cc1[N+](=O)[O-]	0.63*	10
COc1ccc(Cl)cc1NC(=O)C1=C(C)NC(=S)NC1c1ccccc1Cl (stereo unspecified)	0.98	14
O=C1CCCC2=C1C(c1ccc([N+](=O)[O-])cc1)C1=C(CCCC1=O)N2c1ccc(Cl)cc1	1.1	2
O=C(CSC1CC(=O)N(c2cccc(Br)c2)C1=O)Nc1ccc(Cl)cc1 (stereo unspecified)	0.79*	43*
O=C1NN(c2ccc(F)cc2)C(=O)/C1=C\c1ccc(-c2cccc(C(=O)O)c2)o1	0.82	15
CCOC(=O)c1cnn2c(C(F)(F)F)cc(-c3ccco3)nc12	1	3
NC1=NC(=O)/C(=C/c2ccccc2OCc2ccc([N+](=O)[O-])cc2)S1	0.97	-7
O=c1[nH]c(=O)n(Cc2ccc(F)cc2)c(O)c1C=C1C=Nc2ccccc21	0.8*	-44
CCOCCOC(=O)c1ccc(NC(=O)COc2ccc(C)cc2Br)cc1	1	5
CC(=O)Nc1ccc(S(=O)(=O)N(c2cc([N+](=O)[O-])ccc2F)S(=O)(=O)c2ccc(NC(C)=O)cc2)cc1	0.84	4
CCOc1ccc(N(CC(=O)Nc2ccccc2Br)S(C)(=O)=O)cc1	0.99	9
COc1cc(C(=O)Nc2ccc(NC(C)=O)cc2)c([N+](=O)[O-])cc1OC	1	10
CCN(CC)C(=O)CN(c1ccc(OC)c(Cl)c1)S(=O)(=O)c1ccccc1	0.94	3
O=C1c2ccc(-c3nc4ccccc4c(=O)o3)cc2C(=O)N1c1c[nH]c(=O)[nH]c1=O	1	41*
SMILES	Cy5 interf NS3h	HCV NS3h FP
CC(=O)SC(CC(=O)c1ccccc1)c1cn(-c2ccccc2)nc1-c1ccc(C)cc1 (stereo unspecified)	0.86	8
CCOc1ccccc1/C=C1/C(=O)NN(c2ccc(C)c(C)c2)C1=O	0.91	16
CCOc1ccccc1NC(=O)c1ccc(OC)cc1	1.3*	8
CC(=O)NS(=O)(=O)c1ccc(NS(=O)(=O)c2ccc(C)cc2)cc1	0.98	-1
COc1ccc(C(=O)N(c2ccccc2)C2CC(C)Nc3ccccc32)cc1 (stereo unspecified)	1	13
O=C(c1ccc(Br)cc1)N1CCN(c2ccc(Cl)cc2[N+](=O)[O-])CC1	1	6
COC(=O)c1ccccc1NC(=O)COc1ccc(Br)cc1	0.96	12
CCOC(=O)C1=C(O)/C(=C/c2ccc(O)cc2)SC1=Nc1cccc(Cl)c1	1.1	63*
CC(COc1ccccc1)NC(=O)c1nn2c(C(F)(F)F)cc(-c3ccccc3)nc2c1Br (stereo unspecified)	0.63*	10
CC(C)(C)C#C/C=N\n1nnc(-c2ccccc2)n1	0.9	12
CC(C)(C)CC(C)(C)NC(=O)CSc1nc2ccccc2o1	0.91	6
COCCNC(=O)c1ccc([N+](=O)[O-])cc1	0.72*	4
NC(=O)c1ccc[n+](CC(=O)c2cc3ccccc3oc2=O)c1	0.6*	-7
O=C(Nc1ccc(F)c(Cl)c1)c1nn2c(c1Cl)NC(c1ccccc1)CC2C(F)(F)F (stereo unspecified)	1	7
CC1=C(C(=O)OCCc2ccccc2)C(c2ccsc2)C2=C(CCCC2=O)N1 (stereo unspecified)	1	17
Cc1c(C(=O)Nc2ccc([N+](=O)[O-])cc2)cnn1-c1ccccc1	0.58*	5
CC(C)CC(=O)Nc1ccccc1C(=O)Nc1ccc(C(=O)O)cc1	1	-1
CC(=O)c1ccc(N2C(=O)c3c(Cl)c(Cl)c(Cl)c(Cl)c3C2=O)cc1	0.7*	9
CN(C)c1ccc(/C=C2/C(=O)NC(=O)N(CCCO)C2=O)cc1	0.94	19
Cc1cccc(OCCNc2cc(Cl)ccc2[N+](=O)[O-])c1	0.82	14
CCCCCCCCNC(=O)CCC(=O)O	0.86	4

Screening results (PubChem)
